Compounds without any hit were thinned out: in the full panel of roughly 83,000, 20% have a hit.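 Assay: single dose, 48 h. Readout: percent growth (0 = no net growth; negative = cell death). Active: <10.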 The source made the active and inactive calls.
Legend:
Test in all cases: NCI-60 one-dose screen, 48 h (100 = growth as untreated, 0 = no growth, -100 = all killed)
Conditions in all cases: 10 µM unless noted
SR leukemia = tested on: SR leukemia
RPMI-8226 leukemia = tested on: RPMI-8226 leukemia
OVCAR-8 ovarian = tested on: OVCAR-8 ovarian
OVCAR-5 ovarian = tested on: OVCAR-5 ovarian
OVCAR-4 ovarian = tested on: OVCAR-4 ovarian
SK-OV-3 ovarian = tested on: SK-OV-3 ovarian
IGROV1 ovarian = tested on: IGROV1 ovarian
OVCAR-3 ovarian = tested on: OVCAR-3 ovarian
HS 578T breast = tested on: HS 578T breast
NCI/ADR-RES ovarian = tested on: NCI/ADR-RES ovarian

Measured: growth

O=C1Nc2ccc(I)cc2C1=O
inactive: SR leukemia 100% | RPMI-8226 leukemia 144% | OVCAR-8 ovarian 90.7% | OVCAR-5 ovarian 98.6% | OVCAR-4 ovarian 101% | SK-OV-3 ovarian 108% | IGROV1 ovarian 46.6% | OVCAR-3 ovarian 74.7% | HS 578T breast 97.8% | NCI/ADR-RES ovarian 97.2%

Cc1cc2c(O)c(-c3cc(Cl)ccc3Cl)c3sc(=O)oc3c2cc1C
inactive: SR leukemia 54.3% | RPMI-8226 leukemia 38.3% | OVCAR-8 ovarian 68.1% | OVCAR-5 ovarian 106% | OVCAR-4 ovarian 24.5% | SK-OV-3 ovarian 76.3% | IGROV1 ovarian 76.5% | OVCAR-3 ovarian 29.8% | HS 578T breast 76.4% | NCI/ADR-RES ovarian 85.3%

Cc1nc2sc(C(=O)Nc3ccccc3)c(N)c2cc1C(=O)c1ccccc1
active: SR leukemia 8.32% | SK-OV-3 ovarian 4.72%
inactive: RPMI-8226 leukemia 38% | OVCAR-8 ovarian 56% | OVCAR-5 ovarian 59% | OVCAR-4 ovarian 63% | IGROV1 ovarian 56.8% | OVCAR-3 ovarian 29.2% | HS 578T breast 13% | NCI/ADR-RES ovarian 37.8%

N#Cc1cccc(F)c1
inactive: SR leukemia 98.1% | RPMI-8226 leukemia 113% | OVCAR-8 ovarian 109% | OVCAR-5 ovarian 83.1% | OVCAR-4 ovarian 118% | SK-OV-3 ovarian 111% | IGROV1 ovarian 106% | OVCAR-3 ovarian 126% | HS 578T breast 107% | NCI/ADR-RES ovarian 104%

CC(C)N1CCN(Cc2ccc3c(NNC(=O)c4ccccc4)nc4cc(F)ccc4n23)CC1
inactive: RPMI-8226 leukemia 26.5% | OVCAR-8 ovarian 17.9% | OVCAR-5 ovarian 59.6% | OVCAR-4 ovarian 21.2% | SK-OV-3 ovarian 35% | IGROV1 ovarian 21.4% | OVCAR-3 ovarian 39.8% | HS 578T breast 75.8%
active: SR leukemia 8.09% | NCI/ADR-RES ovarian 6.16%

C=C(C)[C@@H]1CC[C@]2(C(=O)O)CC[C@]3(C)[C@H](CC[C@@H]4[C@@]5(C)C[C@@H](Cc6cn(CCO[C@@H]7O[C@H](COC(C)=O)[C@H](OC(C)=O)[C@H](OC(C)=O)[C@H]7OC(C)=O)nn6)[C@H](O)C(C)(C)[C@@H]5CC[C@]43C)[C@@H]12
inactive: SR leukemia 48.2% | RPMI-8226 leukemia 38.3% | OVCAR-8 ovarian 77.8% | OVCAR-5 ovarian 97.3% | OVCAR-4 ovarian 72.8% | SK-OV-3 ovarian 80.8% | IGROV1 ovarian 59.3% | OVCAR-3 ovarian 67% | HS 578T breast 51.9% | NCI/ADR-RES ovarian 91.8%

CN(C)C1CCN(Cc2ccc(NC(=O)c3cncc(C#Cc4cnc(N)c5ncccc45)c3)cc2C(F)(F)F)CC1
active: SR leukemia 1.15% | OVCAR-8 ovarian -25.4% | OVCAR-4 ovarian -14.7% | NCI/ADR-RES ovarian -63.9%
inactive: RPMI-8226 leukemia 60.9% | OVCAR-5 ovarian 123% | SK-OV-3 ovarian 103% | IGROV1 ovarian 112% | OVCAR-3 ovarian 97.9% | HS 578T breast 44.9%

C[C@H](NC(=O)[C@@H](C)N)[C@H](Oc1ccc2c(cnn2-c2ccc(F)cc2)c1)c1ccc2c(c1)OCCO2
active: SR leukemia -41.9%
inactive: RPMI-8226 leukemia 20.7% | OVCAR-8 ovarian 57.8% | OVCAR-5 ovarian 64.7% | OVCAR-4 ovarian 60.7% | SK-OV-3 ovarian 49.2% | IGROV1 ovarian 40.9% | OVCAR-3 ovarian 55.8% | HS 578T breast 64.8% | NCI/ADR-RES ovarian 57.6%

COc1ccc2nc3ccc(OC)cc3c(SCCCN)c2c1
active: SR leukemia -30.8% | RPMI-8226 leukemia -22.7%
inactive: OVCAR-8 ovarian 76.1% | OVCAR-5 ovarian 83.2% | OVCAR-4 ovarian 63.9% | SK-OV-3 ovarian 95% | IGROV1 ovarian 97.2% | OVCAR-3 ovarian 71.3% | HS 578T breast 89.7% | NCI/ADR-RES ovarian 86.9%

CCOC(=O)c1cc(C(=O)c2cc(OC)c(OC)c(OC)c2)n2ccc(-c3ccncc3)cc12
inactive: SR leukemia 69.4% | RPMI-8226 leukemia 56.9% | OVCAR-8 ovarian 90.5% | OVCAR-5 ovarian 113% | OVCAR-4 ovarian 96.3% | SK-OV-3 ovarian 87% | IGROV1 ovarian 111% | OVCAR-3 ovarian 109% | HS 578T breast 86.8% | NCI/ADR-RES ovarian 99.2%

COc1ccc(-c2csc(NC(=O)CSc3nc(-c4ccccc4)cc(=O)[nH]3)n2)cc1
inactive: SR leukemia 61.1% | RPMI-8226 leukemia 41.8% | OVCAR-8 ovarian 70.8% | OVCAR-5 ovarian 94.3% | OVCAR-4 ovarian 54.2% | SK-OV-3 ovarian 91% | IGROV1 ovarian 71.6% | OVCAR-3 ovarian 72% | HS 578T breast 84.6% | NCI/ADR-RES ovarian 51.3%

O=C(/C=C/c1cn(-c2ccccc2)nc1-c1ccc([N+](=O)[O-])cc1)c1ccc(Cl)cc1
inactive: RPMI-8226 leukemia 38.3% | OVCAR-8 ovarian 38.1% | OVCAR-5 ovarian 34.2% | SK-OV-3 ovarian 66.5% | IGROV1 ovarian 48% | OVCAR-3 ovarian 10.6% | NCI/ADR-RES ovarian 41.1%
active: SR leukemia -22.6% | OVCAR-4 ovarian -21.8% | HS 578T breast -12%

O=c1c2cc(-c3ccccc3)sc2nc2sc(-c3ccccc3)nn12
inactive: SR leukemia 99.1% | RPMI-8226 leukemia 92.4% | OVCAR-8 ovarian 104% | OVCAR-5 ovarian 115% | OVCAR-4 ovarian 105% | SK-OV-3 ovarian 108% | IGROV1 ovarian 109% | OVCAR-3 ovarian 108% | HS 578T breast 96% | NCI/ADR-RES ovarian 107%

CCCCN[C@H]1CC[C@@]2(C)[C@@H](CC[C@@]3(C)[C@H]2[C@H](O)C[C@H]2/C(=C(\CCC=C(C)C)C(=O)OC)[C@@H](OC(C)=O)C[C@@]23C)[C@@H]1C
inactive: SR leukemia 74.5% | RPMI-8226 leukemia 95.9% | OVCAR-8 ovarian 102% | OVCAR-5 ovarian 91.4% | OVCAR-4 ovarian 102% | SK-OV-3 ovarian 104% | IGROV1 ovarian 99.2% | OVCAR-3 ovarian 106% | HS 578T breast 87.3% | NCI/ADR-RES ovarian 100%

C=C1C(=O)O[C@H]2[C@H]1CC/C(COC(=O)NCc1cc[nH]c1)=C\CC[C@@]1(C)O[C@@H]21
inactive: RPMI-8226 leukemia 30.2% | OVCAR-8 ovarian 70.8% | OVCAR-5 ovarian 50.5% | OVCAR-4 ovarian 57.1% | SK-OV-3 ovarian 75.7% | IGROV1 ovarian 15.5% | OVCAR-3 ovarian 16.6% | HS 578T breast 63% | NCI/ADR-RES ovarian 90.6%
active: SR leukemia 4.94%

CC1=C(CCC(C)N(C)Cc2ccc(OCCCN3CCCC3)cc2)C(C)(C)CCC1 (stereo not given)
inactive: OVCAR-8 ovarian 45.7% | OVCAR-5 ovarian 25.4% | OVCAR-4 ovarian 60.2% | SK-OV-3 ovarian 36.5% | IGROV1 ovarian 42.9% | OVCAR-3 ovarian 23.6% | HS 578T breast 36.4% | NCI/ADR-RES ovarian 63%
active: SR leukemia -24.9% | RPMI-8226 leukemia -14.3%

O=C1c2cccnc2C(=O)c2c1c(C(=O)NCCn1ccnc1)c1ccccn21
active: SR leukemia 7.94% | OVCAR-8 ovarian 4.37% | OVCAR-4 ovarian -47.6% | OVCAR-3 ovarian 3.37%
inactive: RPMI-8226 leukemia 55.8% | OVCAR-5 ovarian 92.1% | SK-OV-3 ovarian 48.4% | IGROV1 ovarian 26.3% | HS 578T breast 65.6% | NCI/ADR-RES ovarian 75.3%

Oc1ccc(CCn2c(O)c(/C=C3\CN=c4ccccc4=N3)sc2=S)cc1
inactive: SR leukemia 20.9% | RPMI-8226 leukemia 33.8% | OVCAR-8 ovarian 86.8% | OVCAR-5 ovarian 95.6% | OVCAR-4 ovarian 80.5% | SK-OV-3 ovarian 79.5% | IGROV1 ovarian 39.9% | OVCAR-3 ovarian 44.7% | HS 578T breast 68.5% | NCI/ADR-RES ovarian 65.7%

COc1ccc(C2c3sc4c(F)cccc4c3Oc3nc[nH]c(=O)c32)cc1 (stereo not given)
inactive: SR leukemia 75.9% | RPMI-8226 leukemia 69.3% | OVCAR-8 ovarian 89% | OVCAR-5 ovarian 83.6% | OVCAR-4 ovarian 85.4% | SK-OV-3 ovarian 97.4% | IGROV1 ovarian 45.7% | OVCAR-3 ovarian 88.5% | HS 578T breast 83.1% | NCI/ADR-RES ovarian 84.4%

C#COc1cccc(Nc2ncnc3ncc(NC(=O)CCl)cc23)c1
active: IGROV1 ovarian -42.4% [6.25 µM] | OVCAR-3 ovarian -56.4% [6.25 µM]
inactive: SR leukemia 16.2% [6.25 µM] | RPMI-8226 leukemia 52.9% [6.25 µM] | OVCAR-8 ovarian 10.3% [6.25 µM] | OVCAR-5 ovarian 31.5% [6.25 µM] | OVCAR-4 ovarian 32.6% [6.25 µM] | SK-OV-3 ovarian 53.1% [6.25 µM] | HS 578T breast 43.4% [6.25 µM] | NCI/ADR-RES ovarian 12% [6.25 µM]

CC(=O)[C@@H]1CCC=C2CC[C@]3(C)[C@@H](CC[C@@H]4[C@@]5(C)CCCNC(C)(C)[C@@H]5CC[C@]43C)[C@H]21
inactive: OVCAR-5 ovarian 16.8% | SK-OV-3 ovarian 93%
active: SR leukemia -45.2% | RPMI-8226 leukemia -49.2% | OVCAR-8 ovarian -84.4% | OVCAR-4 ovarian -67.5% | IGROV1 ovarian -94.2% | OVCAR-3 ovarian -93.3% | HS 578T breast -30.9% | NCI/ADR-RES ovarian -52.2%

O=CC1(C2(C=O)c3ccccc3-c3ccccc32)c2ccccc2-c2ccccc21
active: SR leukemia -32.3% | RPMI-8226 leukemia -24% | OVCAR-8 ovarian -49.9% | OVCAR-5 ovarian -40.9% | OVCAR-4 ovarian -76.4% | SK-OV-3 ovarian -65% | IGROV1 ovarian -76.4% | OVCAR-3 ovarian -74.7% | HS 578T breast -4.62% | NCI/ADR-RES ovarian -14%

Cn1cc(-c2csc(-c3c[nH]c4ccc(Br)cc34)n2)c2cnccc21
active: SR leukemia -30.9% | RPMI-8226 leukemia -40.3% | OVCAR-8 ovarian -60.5% | OVCAR-5 ovarian -95.7% | OVCAR-4 ovarian -84.8% | SK-OV-3 ovarian -95.5% | IGROV1 ovarian -77.8% | OVCAR-3 ovarian -91.9% | HS 578T breast -60.5% | NCI/ADR-RES ovarian -69.2%

COc1ccc(-c2nc(/C=C3\SC(=NCc4ccccc4)NC3=O)c3ccccn23)cc1
active: SR leukemia 3.32% | RPMI-8226 leukemia -3.83% | OVCAR-8 ovarian -24.6% | OVCAR-5 ovarian -15% | OVCAR-4 ovarian -71.9% | SK-OV-3 ovarian -46.7% | IGROV1 ovarian -44.7% | OVCAR-3 ovarian -88.5% | HS 578T breast -35.3% | NCI/ADR-RES ovarian -4.46%

Cc1ccc(CNc2ccc(Cl)cc2NCc2ccc(C)c(O)c2)cc1O
active: SR leukemia -33%
inactive: RPMI-8226 leukemia 16% | OVCAR-8 ovarian 23.6% | OVCAR-5 ovarian 73.6% | OVCAR-4 ovarian 27.8% | SK-OV-3 ovarian 54.7% | IGROV1 ovarian 24.2% | OVCAR-3 ovarian 10.9% | HS 578T breast 42.7% | NCI/ADR-RES ovarian 15.4%

Cc1cc(N)c2cc(NC(=O)/C=C\c3ccccc3Cl)ccc2n1
inactive: NCI/ADR-RES ovarian 48.9%
active: SR leukemia 7.11% | RPMI-8226 leukemia -70.9% | OVCAR-8 ovarian -41.9% | OVCAR-5 ovarian -95.4% | OVCAR-4 ovarian -64.1% | SK-OV-3 ovarian -96.4% | IGROV1 ovarian -67.5% | OVCAR-3 ovarian -90.2% | HS 578T breast -72.3%

Source: PubChem BioAssay (NCI)
